Data taken from PubChem BioAssay AID588354 (The Scripps Research Institute Molecular Screening Center, 2011).
About 430 (0.12%) of roughly 360,000 compounds were called active.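 The calls were made as follows: active = inhibition above the campaign mean plus 3 SD, with each screening campaign given its own cutoff (cut at about 60% in these data); inactive = the rest.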 This excerpt belongs to a sample that is enriched for actives.

Target: Nuclear receptor coactivator 1 (Homo sapiens) (UniProt Q15788)
Sequence (Q15788 whole entry, looked up, the tested form may be a part): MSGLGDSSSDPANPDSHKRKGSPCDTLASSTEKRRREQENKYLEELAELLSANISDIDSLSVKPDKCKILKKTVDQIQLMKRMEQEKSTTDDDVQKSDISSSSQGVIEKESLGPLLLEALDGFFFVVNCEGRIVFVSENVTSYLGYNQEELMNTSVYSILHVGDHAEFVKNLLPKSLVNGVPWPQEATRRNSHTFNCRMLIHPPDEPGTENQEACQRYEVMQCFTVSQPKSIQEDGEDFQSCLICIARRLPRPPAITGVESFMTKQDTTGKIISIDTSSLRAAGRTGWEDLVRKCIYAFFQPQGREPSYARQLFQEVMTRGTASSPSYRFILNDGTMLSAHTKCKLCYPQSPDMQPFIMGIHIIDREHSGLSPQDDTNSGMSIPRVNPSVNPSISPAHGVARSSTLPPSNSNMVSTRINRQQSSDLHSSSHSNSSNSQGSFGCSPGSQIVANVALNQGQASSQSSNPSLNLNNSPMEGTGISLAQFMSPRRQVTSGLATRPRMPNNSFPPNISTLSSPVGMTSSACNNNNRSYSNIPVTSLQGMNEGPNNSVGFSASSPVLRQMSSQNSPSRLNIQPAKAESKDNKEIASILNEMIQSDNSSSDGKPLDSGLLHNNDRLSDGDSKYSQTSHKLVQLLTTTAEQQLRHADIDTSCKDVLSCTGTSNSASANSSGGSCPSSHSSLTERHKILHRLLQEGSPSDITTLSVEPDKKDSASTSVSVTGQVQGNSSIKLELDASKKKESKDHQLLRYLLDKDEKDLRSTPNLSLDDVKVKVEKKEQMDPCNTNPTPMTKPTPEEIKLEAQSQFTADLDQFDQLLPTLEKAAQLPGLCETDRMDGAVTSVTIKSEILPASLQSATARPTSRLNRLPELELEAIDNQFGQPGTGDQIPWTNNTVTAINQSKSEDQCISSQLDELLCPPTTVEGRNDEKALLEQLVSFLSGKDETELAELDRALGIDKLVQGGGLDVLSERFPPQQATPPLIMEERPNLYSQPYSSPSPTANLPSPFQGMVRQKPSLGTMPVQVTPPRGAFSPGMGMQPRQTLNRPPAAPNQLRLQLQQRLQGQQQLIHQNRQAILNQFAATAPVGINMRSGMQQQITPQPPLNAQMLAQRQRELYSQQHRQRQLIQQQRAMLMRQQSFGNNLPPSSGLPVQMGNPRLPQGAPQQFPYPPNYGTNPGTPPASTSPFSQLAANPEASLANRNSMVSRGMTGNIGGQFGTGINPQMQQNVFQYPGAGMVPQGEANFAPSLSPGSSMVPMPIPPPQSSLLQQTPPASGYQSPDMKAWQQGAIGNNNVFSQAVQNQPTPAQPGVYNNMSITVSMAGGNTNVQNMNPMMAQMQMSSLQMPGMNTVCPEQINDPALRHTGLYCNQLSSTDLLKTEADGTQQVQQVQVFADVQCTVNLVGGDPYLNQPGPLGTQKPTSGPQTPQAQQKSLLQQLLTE
Assay: NCOA1 GAL4-fusion reporter inhibition – cell-based, luminescence, primary screen (AID 588354);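 also: 0% = DMSO treated cells and 100% = gossypol at 36 µM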
Settings: HEK293 GAL4-SRC1 luciferase reporter, at 3.6 µM, hits give high values

inhibition, inactive:
COCCn1nnnc1CN1CCC(NC(=O)Nc2cccc(OC)c2)CC1 0.56%
Cn1cc(/C=C/C(=O)N2CCCC(C(=O)c3ccc(C(F)(F)F)cc3)C2)cn1 (stereo unspecified) 8.39%
COc1ccc(S(=O)(=O)N2CCN(C(=O)N(C)C)C2C)cc1 (stereo unspecified) -47.2%
O=C(Nc1cc(-c2nc3ncccc3o2)ccc1Cl)c1ccco1 -8.08%
CC(C)Oc1ccc(/C=N/NC(=O)c2nnn(-c3nonc3N)c2CN(C)C2CCCCC2)cc1 7.06%
CC(C)c1cccc(C(C)C)c1Nc1cn[nH]c1 -5.74%
CCCCNS(=O)(=O)c1ccc2nc(SCC(=O)Nc3cc(C)cc(C)c3)[nH]c2c1 12%
CCC(C)C(=O)Nc1cc([N+](=O)[O-])ccc1Cl (stereo unspecified) -3.1%
O=C(N/N=C/c1ccccc1O)/C(=C/c1ccccc1)CCO 30.9%
CN1CCN(C(=O)C(=O)c2cn(CC(=O)N3CCCC3)c3ccccc23)CC1 -22.3%
CCN(CC(=O)Nc1ccc2c(c1)OCCO2)Cc1cc(=O)oc2cc(C)c(C)cc12 1.42%
COc1ccc(Cn2cccc(NC(=O)Nc3ccc(C#N)cc3)c2=O)cc1 13.7%
CC1CC(NC(=S)N(C)C)CC(C)(C)C1 (stereo unspecified) 0.06%
O=C(COC(=O)CCOc1ccccc1)Nc1cc(S(=O)(=O)N2CCCCC2)ccc1Cl -9.87%
CC(C)CCNC(=O)CCNS(=O)(=O)c1ccc(Cl)cc1 -13%
CC1=CC(C)(C)Nc2ccc(OC(=O)CN3C(=O)C4CCCCC4C3=O)cc21 (stereo unspecified) -14.7%
O=C(O)C1CCCN1C1=NS(=O)(=O)c2ccccc21 (stereo unspecified) 12.2%
COc1ccc(N2CCN(C(=O)Cn3cnc4sc(C)c(S(=O)(=O)N5CCOCC5)c4c3=O)CC2)cc1 1.72%
COc1ccc(OC)c(Nc2nc3ccccc3n3cnnc23)c1 1.7%
COc1ccc(CNC(=O)CN2C(=O)c3ccccc3S2(=O)=O)cc1 2.81%
CC(C)(C)c1nc2ccccc2c(=O)n1N1C(=O)c2ccccc2C1=O 6.03%
CC(NC(=O)c1ccccc1C(=O)O)c1ccc(-n2ccnc2)cc1 (stereo unspecified) -1.09%
FC(F)(F)c1nc(-c2ccccc2)ncc1-c1nnnn1-c1ccccc1 2.72%
CC1CCCC(C)N1/N=C/c1ccccc1OC(F)F (stereo unspecified) -2.18%
Cc1ccc(N2C(=O)CN=C2Nc2nc(C)cc(C)n2)cc1 0.5%
COc1ccc(-c2nnc(SCC(=O)Nc3cccnc3Cl)n2C)cc1 16.4%
CN(C(=O)Nc1ccc(Cl)cc1)n1cnc2ccccc2c1=O -15.6%
COCCOC1CCN(C(=O)c2ccc(OC)c(OC3CCN(C(C)C)CC3)c2)CC1 -0.27%
O=C(CCCN=C1NS(=O)(=O)c2ccccc21)OCC(=O)c1ccc(F)c(F)c1 -0.01%
COC(=O)c1ccc(N2CCOCC2)c(NC(=O)c2ccc(Br)o2)c1 3.93%
c1cnc(NC2C3CC4CC(C3)CC2C4)nc1 (stereo unspecified) -13.6%
C[C@H]1CN([C@@H](C)CO)C(=O)c2cc(-c3cccc(F)c3)cnc2O[C@@H]1CN(C)S(C)(=O)=O 4.48%
COc1cc(CN2CCNC(=O)C2CC(=O)NCCc2ncccc2C)cc(OC)c1 (stereo unspecified) 14.8%
O=C(c1cccc(-n2cccc2)c1)N1CCN(S(=O)(=O)c2ccc(F)cc2)CC1 -2.17%
Cc1ccc(C)c(OCc2cc(C(=O)N3CCN(c4cnccn4)CC3)no2)c1 -12.1%
CC1CCCN(CCOCCOc2ccccc2-c2ccccc2)C1 (stereo unspecified) 9.99%
O=C(NNS(=O)(=O)Cc1ccccc1)c1ccc([N+](=O)[O-])cc1 -4.79%
O=C(c1ccc(F)c(S(=O)(=O)N2CCOCC2)c1)N(CCc1ccccc1)Cc1ccccc1 -1.71%
COc1cccc(/C=C(/CC(=O)Nc2ccc(N3CCOCC3)cc2)c2nc3ccccc3s2)c1 -38.5%
CC1(C)CC(CNCCC(c2ccc(F)cc2)c2ccco2)CCO1 (stereo unspecified) 12.7%
CN(Cc1cccs1)C(=O)CN1C(=O)c2ccccc2S1(=O)=O -19.1%
CC(C)C[C@H](NC(=O)C1CCC(CNC(=O)[C@@H]2CCCN2C(=O)OC(C)(C)C)CC1)C(=O)O (stereo partly specified) 16%
COc1ccc(NC(=O)CSc2nc(NS(=O)(=O)c3ccc(C)cc3)cc(=O)[nH]2)cc1 -19.6%
CN(CCOc1ccc(Br)cc1)CC(=O)Nc1cccc(S(=O)(=O)NC2=NCCC2)c1 -16.8%
C=CCOc1ccccc1/C=N/NC(=O)Cc1ccccc1 -8.79%
CC1(C)CN(Cc2cccnc2)C(=O)[C@H]1CC(=O)Nc1ccc(Br)cc1 -2.09%
C[C@@H](C(=O)N1CCNCC1)n1cc(CCC(=O)O)nn1 3.05%
CCOC(=O)N1CCC(O)(c2cc(C)c(C)cc2C)CC1 -15.8%
CCOc1ccccc1NS(=O)(=O)c1c[nH]c(C(=O)OC)c1 -15%
O=C(NC1CCCC1)C(c1ccc(N2CCOCC2)cc1)N(C(=O)c1ccco1)c1ccccc1F (stereo unspecified) 5.48%
CC(C)(C)SCCSC1=CC(=O)CC(c2ccccc2)C1 (stereo unspecified) -111%
Cc1ccc(CSCC2Nc3ccc(C(=O)N4CCN(c5ccc(F)cc5)CC4)cc3NC2=O)cc1 (stereo unspecified) 2.74%
Cc1ccc(S(=O)(=O)N2CCN=C2SCc2c(F)cccc2Cl)cc1 -14.6%
CC(C)CCNC(=O)C(C)N(C(=O)Cn1nnc(-c2ccc(F)cc2)n1)C1CCCC1 (stereo unspecified) 5.49%
CN(C)S(=O)(=O)c1ccc(Oc2ccc(S(=O)(=O)N(C)C)cc2)cc1 21.5%
N#CC1(NC(=O)COc2ccc3oc4ccccc4c3c2)CCCCC1 2.18%
O=C(NCCc1ccccc1)Oc1ccc(Cl)cc1 -56.8%
CC(C)(C)C(=O)NCCCNc1ccc([N+](=O)[O-])cc1 -24.3%
CCN(CC)CCCNC(=O)c1c(O)c2cc(F)cc3c2n(c1=O)C(C)CC3 (stereo unspecified) -12.1%
O=C(COC(=O)c1ccco1)Nc1ccc(Cl)cn1 -10.8%
CC(=O)c1ccc(N2CCN(C(=O)CCNC(=O)Cn3ccc4ccccc4c3=O)CC2)cc1 3.75%
CC(=O)NC1(c2ccc(F)cc2)CCN(C(=O)c2c(F)cccc2F)CC1 -14.7%
CN(Cc1ccc(CNC[C@H]2O[C@@H](n3cnc4c(N)ncnc43)[C@H](O)[C@@H]2O)o1)S(C)(=O)=O -4.89%
Cc1ccccc1-c1cc(C(=O)NCC2CC2)n(CC2CC(c3cccnc3)=NO2)n1 (stereo unspecified) 2.14%
COc1ccc2c(c1)N(C)/C(=C1/SC(=S)N(NC(C)=O)C1=O)S2 -35.2%
CC(=O)c1cccc(NC(=O)N2CCCC2C(=O)NCCC(C)C)c1 (stereo unspecified) -16%
CCOc1ccccc1-n1c(SCC(=O)NCc2ccco2)nnc1-c1ccncc1 5.79%
CC(C)(C)c1ccccc1NC(=O)CN1C(=O)NC2(CCCC2)C1=O -13.8%
CCN(Cc1ccccc1)C(=O)CSc1nc(C)cc2c1C(=O)OC2 -20%
COc1ccc(CCN2C(=O)N(c3ccc(OC)cc3)C(=O)C2CC(=O)Nc2ccc(OC)cc2)cc1 (stereo unspecified) -12.4%
O=C(COC(=O)C1CCN(S(=O)(=O)c2ccc3c(c2)OCCO3)CC1)Nc1ccccc1OC(F)F 6.03%
COc1ccc(-c2c(C#N)cnc(C)c2C)c(O)c1OC -0.11%
CC(OC(=O)c1ccc(-n2cnnn2)cc1)C(=O)NCc1ccccc1 (stereo unspecified) -1.03%
C[C@@H]1C[C@@H]2O[C@H]2/C=C\C=C\C(=O)Cc2c(Cl)c(O)cc(O)c2C(=O)O1 53.8%
CCCNC(=O)C1(C)CCN(C(=O)c2ccccc2OC(F)(F)F)C1 (stereo unspecified) -5.22%
CC(Oc1ccc(Cl)cc1Cl)C(=O)/C=C/N(C)C (stereo unspecified) -17.4%
Cc1cc(=O)oc2c3c(cc(OCC(=O)NCC(O)c4ccccc4)c12)OC(C)(C)CC3 (stereo unspecified) -22.4%
Cc1cc(NC(=O)CSC2=NS(=O)(=O)c3cc(Cl)ccc3N2)no1 -31%
CCc1ccnc(NS(=O)(=O)c2ccc3c(c2)OCCO3)c1 -6.15%
Cc1[nH]c(C)c(S(=O)(=O)N2CCC(C)CC2)c1C(=O)N1CCCC1 0.69%
CCN(C(=O)COC(=O)CCOc1cccc(C)c1)c1c(N)n(Cc2ccccc2)c(=O)[nH]c1=O 4.13%
C[C@@H](NC(=O)c1nc[nH]c1C(=O)N1CCN(C(=O)OC(C)(C)C)CC1)c1ccccc1 -15.6%
CCOP1(=O)C=C(C(C)(C)C)OC1c1ccc(F)cc1 (stereo unspecified) -6.16%

inhibition, active:
C=CCn1c(C)cc(C2=NNC(=NCC)SC2)c1C 87.5%
COc1ccc(C(=O)Nc2ccccc2C(=O)N/N=C/c2ccc(O)c(OC)c2)cc1 64.2%
O=C(CC(O)(C(F)(F)F)C(F)(F)F)Nc1ccc(Cl)c(Cl)c1 71.9%
O=C(NN=Cc1ccccc1O)NN=Cc1ccccc1O 63%
Cc1ccsc1C(=O)OCC(=O)c1cc(C)n(CC2CCCO2)c1C (stereo unspecified) 82.3%
CN(c1ccc2nc3ccccc3c(=O)n2n1)C1CCCCC1 71.9%
COc1ccc(Nc2ncnc3ccc(Br)cc23)c(OC)c1 81.9%
CCCCCCCCn1c2c(c(=N)c3c1CCC3)CCCC2 69%
